For test [1], the target named is Cytochrome P450 1A2 (Homo sapiens) (UniProt P05177). Briefly: p450-cyp1a2 (AID 410).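 For activity change, negative = inhibition: -100% = full effect of reference inhibitor.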 Note: potency is the fitted concentration of half-maximal effect. The essentials:
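Luminescent readout of luciferin formed from Luciferin-ME by human CYP1A2; data normalized against complete inhibition by 57 uM furafylline. Enzyme 20nM, substrate 100uM at Km, 100mM KPO4 buffer, 60 min reaction at room temperature.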

Test [2] in a line: NFAT Signaling Pathway (AID 444; active = well fitted curve in either direction with a large enough effect, not every such curve was filed as active;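 note: carbachol stimulus at about its EC50 of 1 µM final; % is set by controls: 0 for no effect and ±100 for the full control effect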). As to conditions: Jurkat NFAT-bla M1, carbachol, beta-lactamase ratio, 5 h; at 7.69 µM (top of the series) unless noted. The essentials:
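Jurkat cells with NFAT-driven β-lactamase reporter and co-expressed M1 receptor, stimulated with carbachol (final 1 uM, ~EC50), compound titration, 5 h at 37 °C. CCF4 loaded 1 h at RT; 460/530 nm ratio gave %activity and AC50.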

Test [3] is described as follows: Stat Signaling Pathway (AID 446; active = well fitted curve in either direction with a large enough effect, not every such curve was filed as active;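 note: ME-180 cervical cancer cells given 40 pM IL-6 alongside compound; SIE-controlled beta-lactamase reporter measured as 460/530 nm FRET emission ratio; % is set by controls: 0 for no effect and ±100 for the full control effect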). As to conditions: ME-180 SIE beta-lactamase reporter, IL-6 stimulated, 5 h. The essentials: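 Reporter line: ME-180 cervical carcinoma, SIE-beta-lactamase. Treatment: compound with 40 pM IL-6, 5 hrs, 37 C, in low-serum OPTI-MEM with 10 mM HEPES pH 7.3. Detection: 460/530 nm fluorescence.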
The target of test [4] is Glucocorticoid receptor (Homo sapiens) (UniProt P04150). The test can be described thus: GR-GFP Redistribution (AID 450;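 active = compounds whose dose series gives a full or clear partial fitted curve of increased nuclear translocation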; note: potency is the fitted concentration of half-maximal effect). Particulars: U2OS GR-GFP nuclear translocation, laser cytometry, 2 h.
Test [5] has the same target. Briefly: GR-EFC Redistribution (AID 451). Note: potency is the fitted concentration of half-maximal effect. As to conditions: CHO-K1 GR-EFC translocation, beta-gal luminescence, 2 h. The essentials:
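CHO-K1 cells expressing nuclear EA and GR-ED fragments of b-gal; compounds titrated up to 46 uM final, 2 h at 37 C. GR nuclear translocation read as complemented b-gal luminescence after 1 h RT detection.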

The target in test [6] is Mitogen-activated protein kinase 10 (Mus musculus) (UniProt Q61831). The test can be described thus: JNK3 AlphaScreen Assay (AID 530; active = well fitted curve in either direction with a large enough effect, not every such curve was filed as active;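 note: kinase came from lysate of stimulated human HepG2 cells; signal reports phosphorylation of biotinylated GST-cJun 1-79 at Ser73 with 10 µM ATP; % is set by controls: 0 for no effect and ±100 for the full control effect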). The method, boiled down:
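Pre-activated (IL-1β/TNFα) JNK3 in HepG2 lysates phosphorylates biotin-GST-cJun(1-79), 10 uM ATP; anti-phospho-cJun(Ser73) AlphaScreen read at room temperature, pH 7.6 Tris buffer. Compounds pre-incubated 15 min as titrations.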

Test [7] concerns the target 3',5'-cyclic-AMP phosphodiesterase 4B (Homo sapiens) (UniProt Q07343). The test can be described thus: qHTS Assay for Inhibitors of PDE-IV (AID 607; active = well fitted activation curve with a large enough effect in the main read-out, with a control signal flat, not every such curve was filed as active; note: % of control where 0% means no effect). The method, boiled down:
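Cell-based read-out of cAMP via a modified cyclic nucleotide-gated channel and membrane potential dye (535/590 nm) in HEK293 cells expressing PDE4 endogenously. Compounds tested up to 22.9 uM final; 100 uM RO 20-1724 reference.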

The nature of test [8]: qHTS Assay for Lipid Storage Modulators (AID 1519). Particulars: Drosophila S3 cells, BODIPY lipid droplet/cell ratio, laser cytometry, cells loaded with oleic acid. The method, boiled down: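 Cells seeded at 5,000 per well were treated with compounds over a concentration series and loaded with oleic acid (400 uM, as added). Lipid droplet fluorescence (488 nm excitation, 500-530 nm channel) was read by laser-scanning cytometry and normalized to 20 uM Triacsin C.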

For test [9], the target named is ATP-dependent 6-phosphofructokinase (Trypanosoma brucei brucei) (UniProt O15648). The test can be described thus: qHTS Assay to Find Inhibitors of T. brucei phosphofructokinase: hit validation (AID 492961; active = well fitted curve in the direction sought with a large enough effect; an effect the other way counts as inactive or inconclusive; note: % is set by controls: 0 for no effect and ±100 for the full control effect). The essentials:
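Luminescence from ADP-Glo reports ADP generated as T. brucei PFK (1.25 nM) phosphorylates 0.5 mM fructose-6-phosphate using 0.1 mM ATP. Reactions ran 45 min at room temperature, pH 8.0.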

The target of test [10] is Ubiquitin carboxyl-terminal hydrolase 1 (Homo sapiens) (UniProt O94782). The test can be described thus: Inhibitors of USP1/UAF1: Pilot qHTS (AID 504865; active = well fitted curve in the direction sought with a large enough effect; an effect the other way counts as inactive or inconclusive;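 note: rhodamine fluorescence freed from ubiquitin-rhodamine substrate followed over time; top concentration of the series differs between compounds; % is set by controls: 0 for no effect and ±100 for the full control effect; nearly all actives have a fitted effect of over 35% in size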). The essentials:
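In 50mM HEPES pH 7.8 containing 0.5mM EDTA, 1mM TCEP, 0.1 mg/ml BSA and 0.01% Tween-20, 1nM USP1/UAF1 is exposed to compound for 15 min, then Ub-Rho (150nM final) is added and fluorescence is read over time.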

Test [11] has as its target Luciferin 4-monooxygenase (Photinus pyralis) (UniProt P08659). Briefly: Biochemical firefly luciferase enzyme assay for NPC (AID 624030; active = well fitted curve in the direction sought with a large enough effect; an effect the other way counts as inactive or inconclusive;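 note: purified P. pyralis luciferase at 10 nM with luciferin and ATP substrate; 0% = DMSO and -100% = full luciferase inhibition by PTC124 control; nearly all actives have a fitted effect of over 70% in size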). The method, boiled down:
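Purified P. pyralis luciferase at 10 nM in 50 mM Tris Acetate (final), luminescence read within 5 minutes of enzyme addition to compounds. Activity normalised to PTC124 versus DMSO; concentration-response curves classed by r2, magnitude and activity.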

The nature of test [12]: qHTS profiling for inhibitors of Plasmodium falciparum proliferation (AID 504749; active = well fitted curve in the direction sought with a large enough effect; an effect the other way counts as inactive or inconclusive;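 note: 0% = DMSO vehicle and full inhibition = artemisinin control; nearly all actives have a fitted effect of over 60% in size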). Particulars: P. falciparum in erythrocytes, SYBR Green DNA, 72 h, at 12.8 µM (top of the series). The method, boiled down:
(§1)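 P. falciparum-infected erythrocytes (0.3% parasitemia, 2.5% hematocrit) incubated with compound 72 h at 37 C, 5% CO2. Parasite DNA detected by SYBR Green after lysis, overnight at room temperature; normalised to 0.29 uM artemisinin and DMSO.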

Another test relates to AS120. Described as above. As to conditions: P. falciparum in erythrocytes, SYBR Green DNA, 72 h; series mostly up to 28.7 µM. The essentials:
as §1

The test system of the next test is CP201. Described as above. As to conditions: P. falciparum in erythrocytes, SYBR Green DNA, 72 h; series mostly up to 12.8 µM. The essentials:
as §1

The subject of a further test is CP238. Described as above. Particulars: P. falciparum in erythrocytes, SYBR Green DNA, 72 h; series mostly up to 12.8 µM. The method, boiled down: as §1
In a further test the test system is CP262. The description is as above. As to conditions: P. falciparum in erythrocytes, SYBR Green DNA, 72 h; series mostly up to 12.8 µM. The essentials:
as §1

For a further test, the system named is CP265. The description is as above. As to conditions: P. falciparum in erythrocytes, SYBR Green DNA, 72 h; series mostly up to 12.8 µM. The essentials: as §1
The next test concerns FAB9. The test is described as above. Particulars: P. falciparum in erythrocytes, SYBR Green DNA, 72 h; series mostly up to 12.8 µM. The essentials: as §1
The next test relates to JCK. The test is described as above. As to conditions: P. falciparum in erythrocytes, SYBR Green DNA, 72 h; series mostly up to 12.8 µM. The method, boiled down:
as §1

A short description of test [13]: AP1 Signaling Pathway (AID 357; active = well fitted curve in either direction with a large enough effect, not every such curve was filed as active). As to conditions: ME-180 (cervical carcinoma) AP-1-bla reporter, EGF-induced, beta-lactamase ratio, 5 h; at 7.69 µM (top of the series) unless noted. The method, boiled down:
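First, ME-180 AP-1-bla cells were cultured overnight at 37 °C in low-serum Opti-MEM. Next, titrated compounds with EC50 EGF were incubated 5 hours. Finally, CCF4 was added for 2.5 hours and the 460/530 nm ratio recorded.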

[14] abbreviates: at 7.69 µM (top of the series) unless noted.
Setting [15] is: measured here: cell count channel max response.
Setting [16] is: measured here: lipid channel max response.

Values joined by “and” are separate entries in the source; they are usually repeats but may differ in a detail not shown here. Identical values can stand only once. Records with an inconclusive call do not appear. Active and inactive are the calls of the source. Unless noted, calls come from the whole dose curve.

Sequence of Cytochrome P450 1A2 (Homo sapiens) (P05177 whole entry, looked up): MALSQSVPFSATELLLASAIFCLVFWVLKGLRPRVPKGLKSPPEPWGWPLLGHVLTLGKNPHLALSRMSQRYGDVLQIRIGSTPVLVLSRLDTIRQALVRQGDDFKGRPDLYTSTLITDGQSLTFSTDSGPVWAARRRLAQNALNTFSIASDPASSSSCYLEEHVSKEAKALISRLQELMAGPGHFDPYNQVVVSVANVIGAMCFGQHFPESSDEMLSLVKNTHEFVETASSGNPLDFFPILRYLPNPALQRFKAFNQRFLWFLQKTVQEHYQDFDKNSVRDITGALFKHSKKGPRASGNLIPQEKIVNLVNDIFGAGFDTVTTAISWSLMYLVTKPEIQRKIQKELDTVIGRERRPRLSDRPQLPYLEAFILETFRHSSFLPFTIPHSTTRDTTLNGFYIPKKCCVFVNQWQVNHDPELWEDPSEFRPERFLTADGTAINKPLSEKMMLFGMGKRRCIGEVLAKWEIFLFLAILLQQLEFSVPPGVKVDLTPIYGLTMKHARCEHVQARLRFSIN
Sequence of 3',5'-cyclic-AMP phosphodiesterase 4B (Homo sapiens) (Q07343 whole entry, looked up): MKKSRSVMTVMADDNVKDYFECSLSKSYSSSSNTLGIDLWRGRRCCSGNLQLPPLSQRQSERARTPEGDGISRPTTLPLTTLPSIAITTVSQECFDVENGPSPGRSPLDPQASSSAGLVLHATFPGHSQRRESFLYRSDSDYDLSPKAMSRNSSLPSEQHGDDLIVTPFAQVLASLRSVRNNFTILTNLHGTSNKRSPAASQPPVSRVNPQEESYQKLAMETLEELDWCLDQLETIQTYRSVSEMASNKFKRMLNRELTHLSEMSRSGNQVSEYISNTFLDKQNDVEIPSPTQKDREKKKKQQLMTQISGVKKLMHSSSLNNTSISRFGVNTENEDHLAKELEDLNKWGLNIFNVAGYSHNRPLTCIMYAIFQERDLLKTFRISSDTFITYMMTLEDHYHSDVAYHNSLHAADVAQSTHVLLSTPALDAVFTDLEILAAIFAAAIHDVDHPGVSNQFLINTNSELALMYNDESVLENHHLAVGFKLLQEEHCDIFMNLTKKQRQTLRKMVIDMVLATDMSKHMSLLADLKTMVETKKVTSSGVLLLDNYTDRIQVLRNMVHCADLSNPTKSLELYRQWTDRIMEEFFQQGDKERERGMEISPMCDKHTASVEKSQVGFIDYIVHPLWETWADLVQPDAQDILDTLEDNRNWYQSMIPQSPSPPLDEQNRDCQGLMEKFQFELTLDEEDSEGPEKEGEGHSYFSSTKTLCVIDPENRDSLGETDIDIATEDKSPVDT
Sequence of Glucocorticoid receptor (Homo sapiens) (P04150 whole entry, looked up): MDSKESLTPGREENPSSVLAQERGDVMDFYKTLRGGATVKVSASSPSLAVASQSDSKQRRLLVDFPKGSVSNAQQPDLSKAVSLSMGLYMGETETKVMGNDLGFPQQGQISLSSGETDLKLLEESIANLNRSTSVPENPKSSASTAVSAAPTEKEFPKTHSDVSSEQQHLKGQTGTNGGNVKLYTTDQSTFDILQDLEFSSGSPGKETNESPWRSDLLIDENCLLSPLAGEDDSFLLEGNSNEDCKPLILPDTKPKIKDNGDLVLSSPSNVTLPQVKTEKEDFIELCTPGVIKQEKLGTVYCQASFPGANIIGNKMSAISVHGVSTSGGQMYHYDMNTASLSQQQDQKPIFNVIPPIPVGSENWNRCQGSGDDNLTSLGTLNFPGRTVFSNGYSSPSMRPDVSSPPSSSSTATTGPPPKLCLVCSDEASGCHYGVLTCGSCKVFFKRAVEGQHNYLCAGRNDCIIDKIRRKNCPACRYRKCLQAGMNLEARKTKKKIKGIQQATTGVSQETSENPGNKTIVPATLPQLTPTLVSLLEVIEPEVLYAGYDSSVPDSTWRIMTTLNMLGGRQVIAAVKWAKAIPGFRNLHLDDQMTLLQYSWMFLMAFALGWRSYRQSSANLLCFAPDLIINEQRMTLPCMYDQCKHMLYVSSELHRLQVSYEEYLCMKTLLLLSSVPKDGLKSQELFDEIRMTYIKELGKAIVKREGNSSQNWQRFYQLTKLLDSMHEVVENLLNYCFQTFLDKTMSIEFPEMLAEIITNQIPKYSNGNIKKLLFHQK
Sequence of Ubiquitin carboxyl-terminal hydrolase 1 (Homo sapiens) (O94782 whole entry, looked up): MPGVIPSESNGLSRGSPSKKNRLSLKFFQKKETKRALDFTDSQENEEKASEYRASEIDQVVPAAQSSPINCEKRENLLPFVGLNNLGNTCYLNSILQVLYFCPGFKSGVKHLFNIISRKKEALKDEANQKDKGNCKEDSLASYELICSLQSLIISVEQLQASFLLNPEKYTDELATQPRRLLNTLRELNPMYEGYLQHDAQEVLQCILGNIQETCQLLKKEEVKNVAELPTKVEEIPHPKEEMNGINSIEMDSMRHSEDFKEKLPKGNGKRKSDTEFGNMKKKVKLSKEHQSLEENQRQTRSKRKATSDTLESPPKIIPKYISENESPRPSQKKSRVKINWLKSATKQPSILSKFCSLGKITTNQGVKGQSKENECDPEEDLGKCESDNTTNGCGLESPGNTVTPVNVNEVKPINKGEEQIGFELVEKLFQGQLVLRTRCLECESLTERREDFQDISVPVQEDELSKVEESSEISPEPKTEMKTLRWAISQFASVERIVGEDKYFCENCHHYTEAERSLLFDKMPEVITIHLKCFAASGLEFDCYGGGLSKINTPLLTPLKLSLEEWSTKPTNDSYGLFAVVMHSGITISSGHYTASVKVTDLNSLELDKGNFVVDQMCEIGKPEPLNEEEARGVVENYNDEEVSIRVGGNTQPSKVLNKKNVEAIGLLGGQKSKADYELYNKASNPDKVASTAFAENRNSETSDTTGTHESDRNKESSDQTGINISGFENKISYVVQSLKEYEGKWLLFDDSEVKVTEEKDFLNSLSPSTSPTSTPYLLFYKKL
Sequence of ATP-dependent 6-phosphofructokinase (Trypanosoma brucei brucei) (O15648 whole entry, looked up): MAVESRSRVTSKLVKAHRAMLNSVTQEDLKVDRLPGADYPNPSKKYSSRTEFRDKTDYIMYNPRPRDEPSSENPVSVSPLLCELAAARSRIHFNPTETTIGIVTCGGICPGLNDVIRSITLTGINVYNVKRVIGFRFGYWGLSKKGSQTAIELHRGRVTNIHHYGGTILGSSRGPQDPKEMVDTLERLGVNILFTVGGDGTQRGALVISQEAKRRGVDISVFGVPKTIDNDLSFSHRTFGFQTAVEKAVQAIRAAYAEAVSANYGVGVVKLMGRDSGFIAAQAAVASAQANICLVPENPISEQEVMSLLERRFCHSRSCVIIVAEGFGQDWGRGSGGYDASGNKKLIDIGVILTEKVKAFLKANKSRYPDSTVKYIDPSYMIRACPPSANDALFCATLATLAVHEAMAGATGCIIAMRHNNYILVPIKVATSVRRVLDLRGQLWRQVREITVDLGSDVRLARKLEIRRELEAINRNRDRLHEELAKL
Sequence of Luciferin 4-monooxygenase (Photinus pyralis) (P08659 whole entry, looked up): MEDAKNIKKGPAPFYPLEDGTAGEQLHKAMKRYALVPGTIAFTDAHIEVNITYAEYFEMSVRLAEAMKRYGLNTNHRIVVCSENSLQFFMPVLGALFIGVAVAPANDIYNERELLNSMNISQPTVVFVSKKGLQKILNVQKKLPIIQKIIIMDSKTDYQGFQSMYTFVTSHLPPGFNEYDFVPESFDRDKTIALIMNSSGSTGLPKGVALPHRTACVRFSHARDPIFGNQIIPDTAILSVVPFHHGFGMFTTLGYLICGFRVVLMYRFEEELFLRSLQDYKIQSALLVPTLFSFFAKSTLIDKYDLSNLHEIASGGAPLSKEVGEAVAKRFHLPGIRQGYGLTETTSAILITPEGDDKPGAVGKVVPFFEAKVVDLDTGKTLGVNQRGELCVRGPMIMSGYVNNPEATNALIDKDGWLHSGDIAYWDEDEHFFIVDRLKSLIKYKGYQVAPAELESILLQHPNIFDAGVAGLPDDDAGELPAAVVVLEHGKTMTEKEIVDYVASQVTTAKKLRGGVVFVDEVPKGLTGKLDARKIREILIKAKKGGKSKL

For the compound `O=C(O)/C=C\c1ccc(Cn2ccnc2)cc1`, the values for the Potency in test [1], in [4] and in test [5] were 12.6 µM (active), > 20.6 µM (inactive) and > 20.6 µM (inactive), respectively. Moreover, the results for the activity change, negative = inhibition in [2] and in [8] (at 25.7 µM (top of the series)) were -0.213% [at 17.2 µM] (inactive) and 0.716% (inactive), respectively. The activity, negative = inhibition in test [3] (setting [14]) is 6.45% [at 17.2 µM] (inactive); in test [12] (parasite line A), 2.69% (inactive); in test [12] (parasite line B), -5.94% (inactive). The Potency result (in test [6]; in test [7]; in test [10]; in the test with AS120; in the test on CP201; in the test with CP238) was “inactive” in each case. The Potency result with CP262, with CP265, in the test on FAB9 and in the test on JCK was “inactive” each time. Moreover, the max response in [8] (setting [15]) is -6.14%; in [8] (setting [16]), -3.7%. In addition, the result in test [9] and in test [11] was inactive.
Consider `CC(C)(S)[C@H](N)C(=O)O`, for which the activity change, negative = inhibition was 1.59% (inactive) in test [13], 8.46% (inactive) in [2] and 1.55% [at 11.4 µM] (inactive) in test [6]. Moreover, the figures for the Potency in test [4] and in [5] were > 46 µM (inactive) and > 9.22 µM (inactive), respectively. Further, the Potency result in test [7] was “inactive”.
For `Cc1ccccc1[C@@H](OCCN(C)C)c1ccccc1`, the activity change, negative = inhibition in [13] was 26.9% [at 17.2 µM] (inactive); in [8] (at 25.7 µM (top of the series)), -1.18% (inactive). The Potency entry in test [1], in test [6] and in test [7] was “inactive” each time. Further, the figures for the activity, negative = inhibition in test [3] (at 17.2 µM (top of the series)) and in [3] (at 38 µM (top of the series)) were 5.39% (inactive) and 20.8% (inactive), respectively. The Potency is > 46 µM (inactive) and > 20.6 µM (inactive) in test [4]; > 46 µM (inactive) and > 20.6 µM (inactive) in test [5]. The figures for the max response in test [8] (setting [15]) and in test [8] (setting [16]) were 0.329% and 1.49%, respectively.
As for `CS(=O)(=O)Nc1cccc(-c2nc(NC3CC3)c3ccccc3n2)c1`, the activity change, negative = inhibition is -17.2% (inactive) in [13] and 0.73% (inactive) in [2]. Also, the activity, negative = inhibition in [3] (setting [14]) was 4.92% (inactive). Further, the Potency in test [4] and in [5] was > 46 µM (inactive) each time. Moreover, the Potency result in [6], in test [7] and in test [10] was “inactive” throughout.
On to `Nc1ncnc2c1ncn2C1OC(CO)C(O)C1O` (centres undefined), for which the activity change, negative = inhibition in [8] (at 57.5 µM (top of the series)) was 9.6% (inactive) and 14.7% (inactive). The max response is 19.8% and 38.9% in test [8] (setting [15]); 31.9% and 67.8% in [8] (setting [16]).
Take `CC(CCC(=O)O)C1CCC2C3C(O)C[C@@H]4CC(O)CC[C@@]4(C)C3CC[C@@]12C` (some centres undefined): the activity change, negative = inhibition in test [8] (at 57.5 µM (top of the series)) was 1.17% (inactive) and 5.02% (inactive). Moreover, the max response in test [8] (setting [15]) is 13% and 15.4%; in [8] (setting [16]) it was 15% and 25.1%. The Potency result in test [10] is “inactive”.
On to `CS(=O)(=O)Nc1cccc(-c2nc(N3CCNCC3)c3ccccc3n2)c1`, for which the activity change, negative = inhibition was 5.71% (inactive) in test [13] and 5.5% (inactive) in test [8] (at 57.5 µM (top of the series)). In addition, the Potency in test [1] was 20 µM (active); in test [4] it was > 46 µM (inactive); in test [5], > 46 µM (inactive). The activity, negative = inhibition in [3] (setting [14]) was 2.63% (inactive). The Potency result in [6], in [7] and in [10] was “inactive” throughout. For the same compound, the max response came out at 12.3% in test [8] (setting [15]) and 18.5% in [8] (setting [16]).
Regarding `CCCN1C[C@H](CSC)C[C@H]2c3cccc4[nH]cc(c34)C[C@@H]21`, the activity change, negative = inhibition in test [13] was -5.45% [at 17.2 µM] (inactive); in [8] (at 25.7 µM (top of the series)) it was -0.938% (inactive). For the same compound, the Potency in test [1] is 3.16 µM (active) and 1.58 µM (active); in test [4] it was > 20.6 µM (inactive) and > 46 µM (inactive); in test [5], > 20.6 µM (inactive) and > 46 µM (inactive). For the same compound, in test [3] (setting [14]), the activity, negative = inhibition was 6.37% [at 17.2 µM] (inactive). Further, the Potency result in [6] was “inactive”. Also, the max response in test [8] (setting [15]) was -9.01%; in test [8] (setting [16]), -9.12%.

The values are drawn from PubChem BioAssay (NCATS).
